Experimental data taken from PubChem BioAssay AID1259418 (Broad Institute, 2018).
Hit rate of the full screen: of about 3,400 compounds, about 840 (25%) were called active. Another 11% or so got no clear call; they are omitted.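 How the source made its calls: active means fitted half-maximal concentration of signal decrease at or below twice the sample's top tested concentration; inconclusive means flat curve between -70 and -30 percent, or poor fit; inactive means flat within 30 percent, signal rise, or potency above limit.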 Not all results are given here. Entries with a potency or affinity are not part of this list.

Test: T. gondii growth inhibition with IFN-gamma, dose response, cell-based, ME49Luc, HeLa, luciferase, 72 h (AID 1259418)
Settings: T. gondii ME49Luc in IFN-y HeLa, active compounds read low, -100% = high-dose IFN-γ control wells; at 19.5 µM unless noted

SMILES | max activity
Cc1ccccc1CC(=O)N1CCC2(CC1)Nc1cc(F)ccc1-n1cccc12 | 10.3% [at 0.68 µM] (inactive)
CCOC(=O)c1cccc(NC(=O)Nc2ccc(-c3nc(-c4ccc(C)cc4C)co3)cc2)c1 | -3.92% [at 1.35 µM] (inactive)
CCOc1ccc(-c2nc(CN3CCN(C(=O)Nc4cccc(C)c4C)CC3)c(C)o2)cc1 | -7.65% [at 0.68 µM] (inactive)
O=C(CC1Nc2c3ccccc3nc(=S)n2C1=O)NCCc1ccccc1 (stereo not given) | -10.8% [at 0.68 µM] (inactive)
Cc1ccc(C)c(-c2coc(-c3ccc(NC(=O)NCc4cccc(F)c4)cc3)n2)c1 | 9.05% (inactive)
Cc1oc(-c2cccc(Cl)c2)nc1CSc1nc2c(c(=O)[nH]1)CN(C(C)C)CC2 | 17.7% [at 0.68 µM] (inactive)
COc1ccc(-c2nc(Nc3ccc(F)cc3)c3ccccc3n2)cc1 | -11.2% [at 2.6 µM] (inactive)
COc1ccc(-c2nc(Nc3ccc(C)c(Cl)c3)c3ccccc3n2)cc1 | 13% [at 0.35 µM] (inactive)
CCOc1ccc(Nc2nc(-c3ccc(OC)cc3)nc3ccccc23)cc1 | 9.36% (inactive)
COc1ccc(-c2nc(Nc3ccc(Cl)cc3)c3ccccc3n2)cc1 | 10.4% [at 0.35 µM] (inactive)
O=C(Cc1cccc(F)c1)N1CCC2(CC1)Nc1cc(F)ccc1-n1cccc12 | -7.02% [at 2.6 µM] (inactive)
CCOc1ccccc1CNc1nc(-c2ccc(Cl)cc2)nc2ccccc12 | 22.2% (inactive)
COc1ccccc1NC(=O)Nc1ccc(-c2nc(-c3ccccc3)co2)cc1 | 62.5% [at 10 µM] (inactive)
COc1cccc(CC(=O)Nc2ccc(-c3nc(-c4cc(C)ccc4C)co3)cc2)c1 | -7.87% (inactive)
CCC(C)Nc1nc(-c2ccc(Cl)cc2)nc2ccccc12 (stereo not given) | -11.3% [at 10 µM] (inactive)
CCCNC(=O)[C@H]1[C@H](CO)[C@H]2Cn3c(ccc(C4=CCCCC4)c3=O)[C@H]2N1Cc1ccccc1F | 16.8% [at 10 µM] (inactive)
CN1[C@@H]2c3ccc(/C=C/c4ccccc4)c(=O)n3C[C@H]1[C@H](CO)[C@H]2C(=O)NC1Cc2ccccc2C1 | 43.1% [at 5 µM] (inactive)
O=C(CCn1cnc2cc(-c3noc(CCc4c[nH]c5ccccc45)n3)ccc21)N1CCCC1 | -14.5% [at 0.16 µM] (inactive)
O=C(CCn1cnc2cc(-c3noc(-c4cccc5[nH]ccc45)n3)ccc21)N1CCCC1 | -15.6% [at 0.35 µM] (inactive)
COc1ccc(NC(=O)Nc2ccc(-c3nc(-c4ccc(C)cc4)co3)cc2)cc1 | 43.2% [at 10 µM] (inactive)
